Assay results taken from paper PMC5540273 (PLoS ONE, 2017).

Experiments:
[1] = test system: CDKL5
[2] = test system: CLK3
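Note: kd values determined as follow-up on hits from a single-replicate KINOMEscan panel screen.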

Row | Structure (SMILES) | Kd [1] [µM] | Kd [2] [µM]
1 | COc1ccc(Nc2nccc(N3CCC(NC(=O)C(C)c4ccc(Cl)cc4)CC3)n2)cc1 (stereo not drawn) [GSK1379812] | > 10 | 
2 | CCCCc1nn2ncccc2c1-c1ccnc(NC2CC2)n1 [GW684374] |  | > 10
3 | Cc1cccc2c(-c3ccncn3)c(-c3ccc(F)cc3)nn12 [GW515532] |  | > 10
